Test results taken from PubChem BioAssay (NCI).
About 83,000 compounds went through this panel and 20% of them were active in at least one assay; those are over-represented in the sample as a whole.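 Percent growth is the endpoint: 0 to 100 indicates growth inhibition (40 means 60% inhibition), 0 means no net growth, and negative values indicate cell death.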 A number with no mark means an inactive call. Activity calls are given as the source filed them.

These compounds were tested on OVCAR-3 ovarian (assay: NCI-60 one-dose screen, 48 h (100 = growth as untreated, 0 = no growth, -100 = all killed)). Conditions: 10 µM unless noted.
Procedure: Growth inhibition of the OVCAR-3 human tumor cell line is measured as a screen for anti-cancer activity. Cells are grown in 96 well plates and exposed to the test compound for 48 hours. Compounds are tested at a single concentration, which is 10^-5 M for most compounds. The reported endpoint is percent growth (GI% or GIPRCNT), where numbers from 0 - 100% represent growth inhibition, and numbers from -100% - 0 represent cell death. For example, a value of 40 represents 60% growth inhibition. A value of 0 means no net growth occurred over the course of the experiment. A value of -40 indicates 40% of cells at the beginning of the experiment died by the end of the experiment. A value of -100 means all cells are dead at the end of the experiment.
NCI-60 Human Tumor Cell Lines Screen was performed using the standard one-dose NCI protocol, which is described in more detail at https://dtp.cancer.gov/discovery_development/nci-60/default.htm.
Compounds with GIPRCNT values below 10 were considered active. Activity score was based on GIPRCNT using the following formula: […]
Score is 0 for GIPRCNT values of 100 or above, 50 for GIPRCNT values of 0, and 100 for GIPRCNT values of -100.

Which growth does the source give for CC1(C)O[C@H]2OC3CCC(=O)CC3(O)[C@H]2O1 (stereo not given in full) here?
Its growth is 104%.

With COc1ccc(-c2cc(-c3ccc(OC)cc3)nc(NCCCNc3ccnc4cc(Cl)ccc34)n2)cc1 as the compound, how does the growth read?
Its growth is 91.7%.

How did the growth turn out when COc1ccc(NC(=O)c2sc3nc(C)c(C(O)c4ccccc4)cc3c2N)cc1 (stereo not given) was run?
The growth was 8.68% (active).

How did the growth turn out when Cc1ccc(S(=O)(=O)n2cc(C3C(Cl)C(=O)N3c3ccc(N4CCOCC4=O)cc3)c3ccccc32)cc1 (stereo not given) was run?
Its growth is 30.4%.

CCCCCCCCCCCCCCCCOC(=O)c1c(C)[nH]c(/C=C2\N=C(c3ccc[nH]3)C=C2OC)c1C was tested. Which growth did it give?
The growth was 47.6%.

O=C(Cn1nnc2ccccc21)Nc1ccc(-c2nc3ccccc3s2)cc1 was tested. Which growth did it give?
The growth was 90.4%.

O=C(N=Nc1c(O)[nH]c2ccccc12)Nc1ccc(Cl)cc1 was tested. Which growth did it give?
Its growth is 97.5%.

COc1ccc2c(c1)c(-c1cc(-c3cn(C)c4ccc(OC)cc34)on1)cn2C was tested. Which growth did it give?
Its growth is 107%.

O=C(/C=C/c1ccc(Br)cc1)c1ccc(-n2cc(CN3CCN(c4cc5c(cc4F)c(=O)c(C(=O)O)cn5C4CC4)CC3)nn2)cc1 was tested. Which growth did it give?
Its growth is 95.9%.

How did the growth turn out when COc1cc(C(=O)C(=O)c2cc(OC)c(O)c(OC)c2)cc(OC)c1O was run?
Its growth is 103%.

With COc1ccc(C2CC(c3ccc4c(c3)OCO4)=Nc3c(N)ncnc3N2)cc1 (stereo not given) as the compound, how does the growth read?
The growth was 151%.

Which growth does the source give for CCOC(=O)c1c(NC(=O)CSc2n[nH]c3nc4ccccc4n23)sc(CC)c1C here?
The growth was 106%.

How did the growth turn out when CCN1C(=O)N(CC)C2C1NN=c1s/c(=C\c3cc4ccccc4[nH]3)c(=O)n12 (stereo not given) was run?
Its growth is 11.7%.

How did the growth turn out when CN(CCC#N)c1ccc(/C=C2\NC(=O)NC2=O)cc1 was run?
The growth was 121%.

For O=C(CN1C(=O)/C(=C/c2ccco2)SC1=S)NCCc1c[nH]c2ccc(F)cc12, which growth is on record?
The growth was 110%.

With Cc1c(N2CN3C[C@H](C)N4CN(c5c(C)n(C)n(-c6ccccc6)c5=O)CN5C[C@@H](C)N(C2)C3C54)c(=O)n(-c2ccccc2)n1C (stereo not given in full) as the compound, how does the growth read?
Its growth is 100%.

With COc1ccc(C2CC(c3ccc(Nc4nc(Nc5ccc(F)cc5)nc(Nc5ccc(F)cc5)n4)cc3)=NN2C(C)=O)cc1 (stereo not given) as the compound, how does the growth read?
Its growth is 97.9%.

How did the growth turn out when COc1ccc(C2=CN3CC=CCC3CC2=O)cc1 (stereo not given) was run?
The growth was 102%.

O=C(N/N=C/c1ccc([N+](=O)[O-])cc1)c1ccc2nc(-c3ccc(Cl)cc3)[nH]c2c1 was tested. Which growth did it give?
Its growth is 11.3%.

With CCOC(=O)c1c(C)nc2ccccc2c1/C=C/c1ccc(OC)cc1 as the compound, how does the growth read?
The growth was 73.9%.

COc1ccc(C/C(C)=C(/c2ccc(OCCN3CCCCCC3)cc2)c2ccc(OC(=O)NCc3ccccc3)cc2)cc1 was tested. Which growth did it give?
The growth was 75.1%.

How did the growth turn out when O=c1[nH]c(-c2ccc(Cl)cc2)cn1-c1ccc(-n2cc(-c3ccc(Cl)cc3)[nH]c2=O)cc1 was run?
The growth was 109%.

How did the growth turn out when COc1ccc(Cc2cnc(NC(=O)c3sc4ccccc4c3Cl)s2)cc1 was run?
Its growth is -8.48% (active).

For CCCCN1C(=O)/C(=c2\sc3n(c2=O)NC2C(N=3)N(CC)C(=O)N2CC)c2ccccc21 (stereo not given), which growth is on record?
The growth was 0.018% (active).

Which growth does the source give for CCN(CC)c1ccc(N2C(=O)/C(=C/c3cccs3)SC2=S)cc1 here?
Its growth is 101%.

O=C(/C=C/C12c3ccccc3C(c3ccccc31)C1C(=O)NC(=O)C12)c1ccccn1 (stereo not given) was tested. Which growth did it give?
The growth was -8.72% (active).

O=C1CCC(C(=O)NN(c2ccccc2)c2ccccc2)N1 (stereo not given) was tested. Which growth did it give?
The growth was 95.4%.

With C=C(CO)[C@@H]1CC[C@]2(COC3CCCCO3)CC[C@]3(C)[C@H](CC[C@@H]4[C@@]5(C)C=C(C=O)C(=O)C(C)(C)[C@@H]5CC[C@]43C)[C@@H]12 (stereo not given in full) as the compound, how does the growth read?
Its growth is -68.8% (active).

With COc1cc2c(c(OC)c1OC)C(=O)CC(c1cccc(NC(=O)c3ccccc3Br)c1)O2 (stereo not given) as the compound, how does the growth read?
Its growth is 96.4%.

Which growth does the source give for Clc1ccc(-c2nc(-c3c[nH]c4ncccc34)cs2)cc1 here?
Its growth is 68.7% [100 µM].

With COC(=O)Cc1nc(C#N)c(N(C)C)o1 as the compound, how does the growth read?
Its growth is 109%.

Which growth does the source give for Cc1c2ccccc2nc2c1ccc1cccnc12 here?
The growth was -1.84% (active).

How did the growth turn out when Cc1cc(F)ccc1S(=O)(=O)Nc1cc(-c2c(O)ccc3ccccc23)c(O)c2ccccc12 was run?
Its growth is 17.3%.

With COc1ccc(-c2nnc(SCC(=O)Nc3ccc(/C(C)=N\O)cc3)n2-c2ccccc2)cc1OC as the compound, how does the growth read?
The growth was 82%.

Which growth does the source give for C/C(=N\O)C(=O)NCCCCCC(=O)Nc1ccccc1 here?
The growth was 109%.

How did the growth turn out when CN1CCN(Cc2ccc(NC(=O)c3cncc(C#Cc4cnn5ccccc45)c3)cc2C(F)(F)F)CC1 was run?
The growth was 0.315% (active).

Which growth does the source give for O=C(Cn1cc(CN2C(=O)c3ccccc3S2(=O)=O)nn1)Nc1cccc(Cl)c1 here?
The growth was 106%.

Which growth does the source give for CC[C@H](CC[C@@H](C)[C@H]1CC[C@H]2[C@@H]3CC[C@@H]4CC(=O)/C(=C\c5ccncc5)C[C@]4(C)[C@H]3CC[C@]12C)C(C)C here?
The growth was 106%.

With COc1ccc2nc(SCC(=O)Nc3ccccc3C)[nH]c2c1 as the compound, how does the growth read?
Its growth is 107%.

Nc1c(C(=O)Nc2cccc3ncccc23)sc2nc3c(cc12)C(=O)CCC3 was tested. Which growth did it give?
The growth was 37.4%.
